About 2,000 (36%) of roughly 5,500 compounds were called active. Not shown: some 18% with an inconclusive outcome. No stated cut-off is given here; in the data, active means normalized growth mostly below about 0.91 (no sharp cut-off); inconclusive means no clear call, values can overlap the other calls; inactive means mostly above about 0.92. The list shows a part of the results.
Assay: chemical genetic growth profiling, strain panel (AID 1159580);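 further: tested at 20 µM; growth read once vehicle control cultures reached saturation at 30 °C; 1 = growth at the plate median or of vehicle wells; lower values mean less growth of the strain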
Settings: S. cerevisiae deletion strains, growth OD

Measured: normalized growth

CN1C[C@H](CNC(=O)OCc2ccccc2)C[C@@H]2c3cccc4c3c(cn4C)C[C@H]21
inactive: locus YAL013W, strain DEP1, hits give low values 0.987 | locus YAL040C, strain CLN3, hits give low values 0.985 | locus YCL061C, strain MRC1 (second series), hits give low values 0.998 | locus YDR150W, strain NUM1, hits give low values 0.994 | locus YDR363W, strain ESC2, hits give low values 1.01 | locus YER002W, strain NOP16, hits give low values 1.04 | locus YJR075W, strain HOC1, hits give low values 0.969 | locus YNL153C, strain GIM3, hits give low values 0.904 | locus YNL175C, strain NOP13, hits give low values 1.01 | locus YNL197C, strain WHI3, hits give low values 0.994 | locus YNL224C, strain SQS1, hits give low values 1.04 | locus YOR083W, strain WHI5 (second series), hits give low values 0.969 | locus YPL055C, strain LGE1, hits give low values 1.02
